PubChem BioAssay (NCATS)
Records with an inconclusive call do not appear. The source made the active and inactive calls. Calls come from the whole dose curve; as a rule, active = well fitted inhibition curve with a large enough effect; inconclusive = small, poorly fitted or top-dose-only effect; inactive = flat fitted curve, though single readings scatter. Where a SMILES comes first, the peptide text is derived from it.

Each compound was assayed on HEK293 (assay: Cytotoxic Profiling of Annotated Libraries Using Quantitative High-Throughput Screening (AID 1296008; note: nearly all actives have a fitted effect of over 60% in size)). Conditions: Five cell lines viability, CellTiter-Glo ATP luminescence, 48-72 h; max response: active compounds read low.
Method in brief: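 Cytotoxicity was measured as CellTiter-Glo ATP luminescence, read after 10 min at room temperature. Compound treatment of the cells lasted 48 or 72 hr at 37 degrees Celsius in a qHTS format.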

Row | Structure (SMILES) | outcome
1 | C=C1C[C@@]23CC[C@@H]4[C@](C)(C(=O)O)CCC[C@@]4(C)C2=CC[C@H]1C3 | inactive
2 | CC1OC(OC2C(O)C(C(=O)O)OC(OC3CCC4(C)C(CCC5(C)C4C=CC4=C6CC(C)(C)CC(O)C6(C)CCC45C)C3(C)C)C2OC2OCC(O)C(O)C2O)C(O)C(O)C1O (centres undefined) | inactive
3 | CC1OC(O[C@H]2[C@@H](O)C[C@@]3(C)C([C@H](O)C[C@]4(C)C3CC=C3C5CC(C)(C)CC[C@]5(C(=O)OC5OC(CO)C(O)C(O)C5OC5OCC(OC6OCC(OC7OCC(O)C(O)C7O)C(O)C6O)C(OC6OCC(O)(CO)C6O)C5O)CC[C@]34C)[C@]2(C)CO)C(O)C(O)C1O (some centres undefined) | inactive
4 | CC(=O)O[C@H]1[C@H](C)[C@@H](O)[C@H]2[C@@H]1C=C(C(=O)O)[C@H]1C[C@@H]3[C@H]([C@H]21)[C@H]1C(=O)O[C@@H]2CC[C@@]3(C)O[C@]1(O)[C@@H]2C | inactive
5 | C[C@@H]1CC[C@]2(C(=O)O)CC[C@]3(C)C(=CCC4[C@]5(C)C(CC[C@]43C)C(C)(C)[C@@H](O)[C@H](O)[C@@H]5O)C2[C@]1(C)O (some centres undefined) | inactive
6 | C/C=C1\[C@H](O[C@@H]2O[C@H](CO)[C@@H](O)[C@H](O)[C@H]2O)OC=C(C(=O)OC)[C@H]1CC(=O)OC | inactive
7 | C/C=C/C=C/C(CC(=O)O)Nc1ccc(C=O)cc1 (centres undefined) | inactive
8 | C=C[C@@]1(C)CC(=O)C2[C@](C)(O1)[C@@H](OC(C)=O)[C@@H](O)[C@H]1C(C)(C)CCC[C@]21C (some centres undefined) | inactive
9 | CCC(C)/C=C(C)/C=C/C1=CC2=C(Cl)C(=O)C(C)(OC(C)=O)C(=O)C2=CN1C1CCCCN(C(CCC(N)=O)C(=O)O)C1=O (centres undefined) | inactive
10 | C=C1C(=O)OC2CC(C)=C(C(C)CCCO[C@@H]3O[C@H](CO)[C@@H](O)[C@H](O)[C@H]3O)C(O)C12 (some centres undefined) | inactive
11 | CC(C)C1=CCC(C)(O)C(OC2OC(CO)C(O)C(O)C2O)C1 (centres undefined) | inactive
12 | C[C@H]1C[C@H]2[C@@H]3CCC4=CC(=O)C=C[C@]4(C)[C@@]3(F)[C@@H](O)C[C@]2(C)[C@@]1(O)C(=O)COP(=O)(O)O | inactive
13 | C=C(C(=O)O)[C@@H]1CC=C2CCC[C@H](C)[C@@]2(C)C1 | inactive
14 | C=C1CC2[C@]3(C)C(=C(O)C(=O)[C@@]2(C)[C@]2(C(=O)OC)C(=O)C(C)OC(=O)[C@@]12C)C(C)(C)C(=O)CC3O (some centres undefined) | inactive
15 | COC(=O)[C@@]1(O)C=CC[C@@H]2[C@@]3(C)C[C@@H](c4ccoc4)OC(=O)[C@H]3CC[C@]21C | inactive
16 | CC(=O)OC[C@]12[C@H](OC(C)=O)C(=O)[C@@H]3[C@@H](OC(C)=O)[C@@]14O[C@@]3(C)COC(=O)c1cccnc1[C@@H](C)[C@H](C)C(=O)O[C@@H]([C@H](OC(C)=O)[C@@H]2OC(C)=O)[C@]4(C)O | inactive
17 | CCCCCCc1cccc(NC(=O)[C@H](N)CCP(=O)(O)O)c1 | inactive
18 | C/C(=C\CCC(C)(O)c1ccc(C)cc1)C(=O)O (centres undefined) | inactive
19 | CO[C@H]1C=C2C(CC[C@H](O[C@@H]3O[C@H](CO)[C@@H](O)[C@@H](O)[C@H]3O)C2(C)C)[C@]2(C)CC[C@]3(C)C([C@H](C)C(O)C(C=C(C)C)O[C@@H]4O[C@H](CO)[C@@H](O)[C@@H](O)[C@H]4O)CC[C@@]3(C)C12 (some centres undefined) | inactive
20 | C[C@@H]1O[C@@H](O[C@@H]2[C@@H](O)[C@H](O[C@@H]3[C@@H](O)[C@@H](O)[C@H](O[C@H]4[C@H](OC(=O)[C@]56CCC(C)(C)C[C@H]5C5=CCC7[C@@]8(C)C[C@H](O)[C@H](O[C@@H]9O[C@H](C(=O)O)[C@@H](O)[C@H](O)[C@H]9O)[C@@](C)(CO)C8[C@H](O)C[C@@]7(C)[C@]5(C)CC6)OC[C@H](O)[C@@H]4O)O[C@H]3C)OC[C@H]2O)[C@H](O)[C@H](O)[C@H]1O (some centres undefined) | inactive

Row | Structure (SMILES) | outcome
21 | C/C=C/C=C/C=C/C(=O)O[C@@H]1C=C(CO)C(O)(C(=O)O)[C@@]2(C)CCCC(C)(C)[C@H]12 (some centres undefined) | inactive
22 | CCOC(=O)c1ccnc(CNCC(=O)N(CC)CCN(C)C)c1 | inactive
23 | C/C=C/C=C/C=C/C(=O)O[C@@H]1[C@@H](OC)C2=C(C(=O)N(C(C)C(=O)O)C2)[C@@]2(C)CCCC(C)(C)[C@H]12 (some centres undefined) | inactive
24 | C[C@H]1CN(C[C@H](Cc2ccccc2)C(=O)NCC(=O)O)CC[C@@]1(C)c1cccc(O)c1 | inactive
25 | C=C(C)C(=O)O[C@H]1C[C@@](C)(OC(C)=O)[C@@]2(O)CC[C@@](C)(O)[C@H](OC(C)=O)[C@@]23OC(=O)C(COC)=C13 | inactive
26 | CC(=O)NCCCCn1c2c(c3ccccc31)C(=O)NCC2 | inactive
27 | CC[C@@H](c1ccc(F)c(F)c1)n1c(C(=O)OC)c(-c2ccno2)[nH]c1=S | inactive
28 | CC/C=C/CC1=C(CCCCCCCC(=O)O)CCC1=O | inactive
29 | C=C[C@H]1[C@H](O[C@@H]2O[C@H](CO)[C@@H](O)[C@H](O)[C@H]2O)OC=C2C(=O)OCC[C@]21O | inactive
30 | O=C(NN1CCCCC1)c1nn(-c2ccc(Cl)cc2Cl)c(-c2ccc(C#Cc3ccc(C(F)(F)F)cc3)s2)c1CNS(=O)(=O)N1CCCC1 | inactive
31 | NCc1c[nH]c(=S)n1C1CCc2c(F)cc(F)cc2C1 (centres undefined) | inactive
32 | O=C(O)Cc1nn(Cc2nc3cc(C(F)(F)F)ccc3s2)c(=O)c2nccnc12 | inactive
33 | CC(=O)N1CCN(NC(=O)c2ccc(F)cc2)CC1 | inactive
34 | COc1ccc2cc(OCC3(C(=O)O)CN(C(=O)c4ccc(F)cc4)C3)ccc2c1 | inactive
35 | C=C[C@](C)(CC/C=C(\C)C(=O)O)O[C@@H]1OC[C@H](O)[C@H](O)[C@H]1O | inactive
36 | CC1(C)CC2C3=CCC4C5(C)CCC(OC6OC(C(=O)O)C(O)C(O)C6OC6OC(CO)C(O)C(O)C6OC6OC(CO)C(O)C(O)C6O)C(C)(CO)C5CCC4(C)C3(C)CCC2(C)C(OC2OCC(O)C(OC3OC(CO)C(O)C(O)C3O)C2O)C1O (centres undefined) | inactive
37 | COc1cc(/C=C/C(=O)OC2[C@H](O)CC(O)(C(=O)O)C[C@H]2O)ccc1O (some centres undefined) | inactive
38 | CC(C)=CC/C=C(/C)[C@H]1CC[C@]2(C)[C@@H]1[C@H](O)CC1[C@@]3(C)CC[C@H](O)C(C)(C)[C@@H]3[C@@H](O[C@@H]3O[C@H](CO)[C@@H](O)[C@H](O)[C@H]3O[C@@H]3O[C@@H](C)[C@H](O)[C@@H](O)[C@H]3O)C[C@]12C (some centres undefined) | inactive
39 | CC1NC(=O)CNC(=O)C(C(C)C)NC(=O)C2CCCN2C(=O)C(C(C)C)NC(=O)C(Cc2c[nH]c3ccccc23)NC1=O (centres undefined) (cyclo(GAWVPV); configuration not given here) | inactive
